Screening results (PubChem BioAssay)
SF-1 inh: inhibitors of human SF-1, primary screen, cell-based, CHO-K1, Gal4-SF-1 LBD, luciferase luminescence; inhibition, % at 10 µM; Steroidogenic factor 1 (Homo sapiens), Q13285; CHO-K1 Gal4-SF-1 LBD luciferase reporter; 0.55% of 65,000 active;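 active = inhibition above the mean inhibition of all tested compounds plus 3 SD, cut at about 48% in these data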;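 also: 0% = SF-1 transfected cells with DMSO and 100% = mock-transfected cells lacking SF-1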
Target sequence (Q13285 whole entry, looked up, the tested form may be a part): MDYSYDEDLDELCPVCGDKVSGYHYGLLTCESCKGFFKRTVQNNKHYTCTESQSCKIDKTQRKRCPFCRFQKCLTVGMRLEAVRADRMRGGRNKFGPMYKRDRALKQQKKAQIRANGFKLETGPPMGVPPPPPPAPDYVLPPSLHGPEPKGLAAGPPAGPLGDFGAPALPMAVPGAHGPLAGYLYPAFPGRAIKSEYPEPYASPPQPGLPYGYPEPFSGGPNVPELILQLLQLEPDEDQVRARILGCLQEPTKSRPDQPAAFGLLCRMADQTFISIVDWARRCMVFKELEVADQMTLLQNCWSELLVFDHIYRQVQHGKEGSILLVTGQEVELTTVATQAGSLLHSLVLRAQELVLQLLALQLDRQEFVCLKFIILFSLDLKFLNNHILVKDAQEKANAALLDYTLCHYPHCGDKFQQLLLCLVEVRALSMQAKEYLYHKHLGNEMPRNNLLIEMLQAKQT
* marks the source's active call; other numbers are inactive results. This is one part of a sample in which hits are shown more often than they occur.

SMILES | SF-1 inh
Cc1ccc(C(=O)CSc2nnc(-c3ccco3)n2Cc2ccccc2)cc1 | -23
Cc1ccc(C)c(S(=O)(=O)Nc2ccc(S(=O)(=O)Nc3onc(C)c3C)cc2)c1 | 7
CCOc1ccc(-c2cc(CCCC(=O)NCCc3ccc(OC)c(OC)c3OC)no2)cc1 | 52*
CCN(CC)C(=O)Oc1ccccc1NC(C)=O | 20
Cc1ccc(C)c(N2CCN(S(=O)(=O)c3ccc4c(c3)OCCO4)CC2)c1 | -1
COc1ccc(-c2nnc(SCCC(=O)O)n2C)cc1OC | 14
CCn1c(SCC(=O)Nc2ccccc2N2CCOCC2)nnc1-c1ccccc1O | -1
C=CCn1c(C)cc(C(=O)CSc2nc3ccccc3c(=O)[nH]2)c1C | -112
O=C(NCCc1ccccc1)c1noc2c1CCCCC2 | -60
O=C(O)CCC(=O)N1CCN(c2cccc(Cl)c2)CC1 | -10
Cn1c(=O)c2c(nc(NC(Cc3ccccc3)C(=O)O)n2Cc2ccccc2)n(C)c1=O (stereo not drawn) | 9
c1csc(CNc2ncnc3sccc23)c1 | 51*
C=CCNc1nc(NCCO)nc(N2CCCC2)n1 | -4
Cc1oc2cc(O)cc(O)c2c(=O)c1-c1ccc2c(c1)OCCCO2 | -50
Cn1cnnc1SCc1ccc(C#N)cc1Cl | 14
COc1cccc(NC(=O)N2CCN(c3cccc(C)c3)C(C)C2)c1 (stereo not drawn) | -2
CCn1c(SCC(=O)c2ccccc2)nnc1-c1cnccn1 | -45
Cc1ccc(-n2c(=O)cc(N3CCCCCC3)[nH]c2=O)cc1 | -6
COCCn1c(C)cc(C(=O)CSc2nc3ccccc3c(=O)[nH]2)c1C | -8
COc1cccc(C2C(C(=O)NCc3ccccc3)=C(C)Nc3ncnn32)c1 (stereo not drawn) | 5
CCN1C(=O)/C(=C2/Sc3ccc(OC)cc3N2C)SC1=Nc1cccc(O)c1 | 51*
CCC(c1nnc(SCCNCCO)n1CCN1CCOCC1)N(C)C (stereo not drawn) | -11
Cc1ccc(O)c(C(=O)c2cnc3c(c2)CN(CCC(C)C)C(=O)N3)c1 | -18
Cc1ccc2[nH]c3c(N4CCCCCC4)ncnc3c2c1 | 74*
COc1cccc(CNC(=O)C2CCCN(c3nn4c(=O)cc(C)nc4s3)C2)c1 (stereo not drawn) | -7
SMILES | SF-1 inh
CCN(C)c1ccc(/C=N\n2nnnc2N)cc1 | -87
COC(=O)c1ccc(NC(=O)C2CCCN2S(=O)(=O)c2ccc(C)cc2)cc1 (stereo not drawn) | 6
CC(=O)N1c2ccccc2N(Cc2ccc(C)cc2C)C(=O)C1(C)C | 8
O=S(=O)(NCc1ccncc1)c1ccc(Br)s1 | 83*
CCOC(=O)CCCCNCc1ccccc1 | -4
Cc1ccc2c(c1)c1ncnc(N3CCC4(CC3)OCCO4)c1n2C | -67
CN1/C(=C/C(=O)c2nc(S(C)(=O)=O)ncc2Cl)C(C)(C)c2ccccc21 | 61*
O=C(Nc1ccccc1)N1CCn2c(nc3ccccc32)C1 | 7
O=C(c1ccc2c3c(cccc13)C(=O)N(O)C2=O)N1CCCCC1 | 66*
O=S(=O)(C/C(=C/CO)S(=O)(=O)c1ccccc1)c1ccccc1 | 96*
Cc1cc(C(=O)CSc2nc3ccccc3[nH]2)c(C)n1C | -61
C=CCn1c(C)cc(C(=O)CSc2nnc(Cc3ccccc3)o2)c1C | -14
CCOC(=O)c1c(C)[nH]c(C(=O)C(C)OC(=O)c2cccc(OCc3c(C)noc3C)c2)c1C (stereo not drawn) | 81*
CCc1nnc2c3cnn(-c4ccc(C)c(C)c4)c3ncn12 | -58
CCN(C1CCCCC1)S(=O)(=O)c1ccc(S(=O)(=O)NCc2ccncc2)cc1 | 52*
CC(=O)c1c(C)[nH]c(C(=O)Nc2ccc3c(c2)OCCO3)c1C | -61
CCOCCN1CCN(c2c3c(nc4cc(-c5ccc(F)cc5)nn24)CCC3)CC1 | 9
CCCn1c(=O)c2ccccc2n2c(SCc3nc4ccccc4s3)nnc12 | -70
Cc1ccc2cc(CN(C(=O)c3ccncc3)C(C)C)c(=O)[nH]c2c1 | -8
CC(=O)c1cccc(NC(=O)c2cc(C(C)C)on2)c1 | -74
COc1ccccc1NC(=O)CSc1ccc2nnc(-c3ccncc3)n2n1 | 9
CC(=O)Nc1ccccc1OCC(=O)c1cc(C)n(Cc2cccs2)c1C | 70*
Cc1cc(NS(=O)(=O)c2ccccc2)n(-c2ccccc2)n1 | 1
CCCc1nnc(SCc2ccc(C(=O)OC)o2)n1N | -3
CNc1nc(N2CCc3ccccc32)ncc1F | -75
SMILES | SF-1 inh
COCCCNc1oc(-c2ccccc2OC)nc1C#N | 7
COc1cc(CC(=O)Nc2sccc2C(N)=O)cc(OC)c1OC | 8
COc1ccc(OC)c(NC(=O)CSc2ncccc2C(=O)O)c1 | 5
N#C/C(C(=O)N1CCCCC1)=C1\Nc2ccccc2S1 | -50
CCc1nn(CC(=O)O)c(=O)c2ccccc12 | -18
CC(=O)N1CCc2cc(S(=O)(=O)NCCC(=O)NCCc3ccccc3)ccc21 | 2
Cn1c(=O)c2c(nc(N3CCOCC3)n2CCCNC2=NCCC2)n(C)c1=O | 2
Cn1nc(CC(=O)Nc2ccc3c(c2)OCCO3)c2ccccc2c1=O | 62*
COCCNC(=O)C(c1ccccc1)N(C(=O)Cn1nnc2ccccc21)c1cccnc1 (stereo not drawn) | -4
CN(CC(O)COCc1cccs1)C1CCCCC1 (stereo not drawn) | 4
Cn1cccc1Cc1nnc(SCC(=O)NC2CCCC2)n1-c1ccc(F)cc1 | 0
C=CCn1c(SCc2c(C)noc2C)nc2cc(C(=O)O)ccc2c1=O | -17
Cn1c(=O)c2c(nc(CN3CCN(c4ccccc4)CC3)n2Cc2ccccc2F)n(C)c1=O | 10
Cc1c(C(=O)N2CCOCC2)sc2nc(-c3ccccc3)cn12 | -82
C=CCn1cnc2c(NCc3ccccc3)ncnc21 | -65
CCS(=O)(=O)Nc1c(C(=O)O)[nH]c2ccccc12 | -6
O=C(Nc1nc(-c2ccc(Cl)s2)cs1)c1ccncc1 | 63*
CSCCNC(=O)c1ccc(C(C)(C)C)cc1 | -73
Cc1ccc(CNc2nc3ccccc3s2)s1 | 61*
c1c2c(cc3sc(N4CCOCC4)nc13)OCCO2 | 65*
CCC(CC)C(=O)NCCc1cc2ccc(OC)cc2[nH]c1=O | 7
Cc1onc(-c2c(F)cccc2Cl)c1C(=O)N1CCCc2ccccc21 | 8
COc1ccc2oc(C(=O)C3CC3)c(N)c2c1 | -74
CCOC(=O)c1c(C)[nH]c(C(=O)COC(=O)C2CC2C)c1C (stereo not drawn) | -54
CCSc1nnc(NC(=O)c2cc3c(s2)CCCC3)s1 | -52
SMILES | SF-1 inh
Cc1nc2ccc(NC(=O)Cc3cccs3)cc2s1 | -80
CCC1CCc2c(sc(NC(=O)c3ccoc3C)c2C(N)=O)C1 (stereo not drawn) | -33
COc1ccc(-c2cc(C(F)(F)F)nc(SCC(=O)Nc3cc(C)on3)n2)cc1OC | 23
COc1ccc(OC)c(C(=O)CSc2nc3c(c(=O)n(C)c(=O)n3C)n2C(C)C)c1 | 9
COc1cccc(OCCN2CCN(c3ncnc4c3cnn4-c3ccccc3)CC2)c1 | 6
Cc1cc(C(=O)CNCc2ccco2)c(C)n1-c1ccc(F)cc1 | -53
Cc1ccc(C)c(S(=O)(=O)c2c(N)n(/N=C/c3ccco3)c3nc4ccccc4nc23)c1 | 15
Cc1c(C(=O)NCc2ccco2)sc2nc(-c3ccccc3)cn12 | -52
CCCOC(=O)c1ccc(NC(=O)c2ccoc2C)cc1 | -63
c1ccc(-c2cccc(-c3ccccn3)n2)nc1 | 87*
CCOc1nc(C#N)nc(N2CCCCC2)n1 | 4
